# D1 ag: Allosteric Agonists of the Human D1 Dopamine Receptor: qHTS; D(1A) dopamine receptor (Homo sapiens), P21728; HEK293 T-REx D1 cells, calcium flux, agonist mode; activation, % at 2 µM; hit rate 1% among 360,000; also: 0% is about no effect
# Target sequence (P21728 whole entry, looked up): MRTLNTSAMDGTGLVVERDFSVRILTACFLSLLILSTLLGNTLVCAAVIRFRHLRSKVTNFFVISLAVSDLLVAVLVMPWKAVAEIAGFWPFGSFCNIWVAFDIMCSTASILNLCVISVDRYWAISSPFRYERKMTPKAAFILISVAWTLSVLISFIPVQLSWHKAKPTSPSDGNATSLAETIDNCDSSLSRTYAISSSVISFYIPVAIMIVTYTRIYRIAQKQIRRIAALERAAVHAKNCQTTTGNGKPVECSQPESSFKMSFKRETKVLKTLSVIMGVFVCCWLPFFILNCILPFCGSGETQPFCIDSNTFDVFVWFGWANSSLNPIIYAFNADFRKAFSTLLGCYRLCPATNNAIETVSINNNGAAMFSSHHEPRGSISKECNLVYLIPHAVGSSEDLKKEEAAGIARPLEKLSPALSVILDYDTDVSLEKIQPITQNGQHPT
#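 Inducible HEK293 T-REx D1 cells, force-coupled to calcium signalling, were plated at 4000 cells/well with tetracycline and held overnight at 30 C. After no-wash calcium dye loading, compound-evoked calcium rise over 180 s flagged agonists.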
# D1 antag: Antagonist of Human D 1 Dopamine Receptor: qHTS; D(1A) dopamine receptor (Homo sapiens), P21728; HEK293 TREx D1 cells, calcium flux, dopamine EC80; active compounds read low; activity change, negative = inhibition, % at 10 µM; hit rate 3.2% among 360,000; in the data active = activity change below about -30%; also: % is scaled to controls: 0 for no effect and ±100 for the full control effect
#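 Cells carrying a force-coupled, tetracycline-inducible human D1 receptor report calcium flux. Each well gets a 10 s baseline, compound with 180 s monitoring, then an EC80 dopamine stimulus with a second 180 s kinetic read.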
# TRHR PAM: qHTS for Small Molecule Agonists and Allosteric Enhancers of Human TRH Receptor: Primary Screen for Enhancers; TRHR cells, fluo-8 calcium fluorescence, EC20 TRH enhancement; hit rate 0.66% among 360,000; Thyrotropin-releasing hormone receptor (Homo sapiens), P34981; enhancement, % at 2 µM; AID 493056, 2011; in the data active = enhancement above about 30%; also: 0% is about no effect
#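 Enhancer read-out: after compound pinning and an initial kinetic agonist-mode read, an EC20 of TRH (10 nM final) was injected and fluo-8 calcium signal (Ex 480/Em 530) followed at 1 s/cycle for 100 cycles in TRHR-expressing cells.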
# USP1 inh: Inhibitors of USP1/UAF1: Primary Screen | recombinant USP1/UAF1, Ub-Rhodamine cleavage fluorescence | Potency, µM (series often up to 57.1 µM), inactives show at the highest dose activity change, negative = inhibition, hits mostly inhibitors | hit rate 0.23% among 390,000 | AID 743255, 2014; active = well fitted inhibition curve with a large enough effect; also: potency is read from the fitted curve at half-maximal effect; % is scaled to controls: 0 for no effect and ±100 for the full control effect; nearly all actives have a fitted effect of over 60% in size
#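 In this screen, compounds sit with the deubiquitinase complex (1nM) for 15 min at room temperature before Ub-Rho is added at 150nM final. Fluorescence rise is then followed for 6 reads every 60 seconds.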
# D1 PAM: Potentiators of Human D1 Dopamine Receptor: qHTS. hit rate 0.036% among 360,000. HEK293 TREx D1 cells, calcium flux, dopamine EC20 potentiation. D(1A) dopamine receptor (Homo sapiens), P21728. potentiation, % at 10 µM; in the data active = potentiation above about 30%; also: 0% is about no effect
# TRHR ag: qHTS for Small Molecule Agonists and Allosteric Enhancers of Human TRH Receptor: Primary Screen for Agonists; Thyrotropin-releasing hormone receptor (Homo sapiens), P34981; TRHR cells, calcium flux fluo-8, FDSS agonist mode; activation, % at 2 µM; hit rate 0.18% among 360,000; also: 0% is about no effect
#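 In this calcium-flux screen, cells bearing human TRHR are dye-loaded with fluo-8, baselined for 10 cycles, then exposed to library compounds; positive kinetic calcium responses during the agonist phase mark hits, with TRH as control.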
# * hit, by the source's call; ? = inconclusive; nt = no result shown. Only some compounds are listed: those with a hit (about 4.4% of all), similar ones and a draw of the others. Rule as the data show it, unless noted: active = activation above about 30%; inactive = the rest.
SMILES,D1 ag,D1 antag,TRHR PAM,USP1 inh,D1 PAM,TRHR ag
COC(=O)C1Cc2c([nH]c3ccccc23)C2(CCN(Cc3ccccc3)CC2)N1 (configuration not stated),58*,-39*,-4,-7%,-4,4
COc1ccccc1NC(=O)CCNC(=O)Cn1ccc2ccccc2c1=O,1,-12,2,-15%,-2,0
CCCOc1ccc(N2C(=O)CC(N3CCN(c4ccccc4F)CC3)C2=O)cc1 (configuration not stated),0,3,1,-13%,0,0
Cc1ccc(C(=O)Nc2ccc3nc(SCC(=O)N4CCc5ccccc54)sc3c2)cc1,4,-5,-4,0%,-1,1
Cc1cc(C)c(S(=O)(=O)Nc2nnc(CC(C)C)s2)c(C)c1,0,7,-5,-22%,-4,1
Cc1ccc(Sc2ccc(N3CCCC(C(=O)Nc4ccc(F)c(Cl)c4)C3)nn2)cc1 (configuration not stated),1,3,-3,-27%,2,1
O=C1C=C(c2ccc3c(c2)oc2ccccc23)C[C@@H](c2ccc3c(c2)OCO3)C1,0,-33*,21,-18%,0,0
CC(=O)NNc1ncnc2c1cnn2-c1ccc(C)c(Cl)c1,7,-10,31*,-2%,2,1
COc1ccc(CNC(=O)CSCc2nc(-c3ccccc3C)oc2C)cc1,4,-5,0,-3%,-5,1
CCOC(=O)C1CCN(c2cc(C)nc3c(-c4ccccc4OC)c(C)nn23)CC1,0,-1,4,-14%,-3,-1
Cc1ccc(-c2nc(N)s[n+]2-c2ccccc2)cc1,1,-37*,7,-18%,3,0
COC1=CC(=O)c2c(ccc3ncnc(N)c23)C1=O,nt,nt,nt,0.89µM*,nt,nt
COc1ccccc1N(C)S(=O)(=O)c1ccc(Cl)c(C(=O)NNC(=O)c2ccccc2O)c1,0,8,21,-19%,0,0
Cc1ccc(CNC(=O)c2c(O)nc3ccccn3c2=O)cc1,3,5,15,-9%,-2,0
Cn1c(N)c(C(=O)COC(=O)/C=C/c2cccc(Br)c2)c(=O)n(C)c1=O,5,-33*,1,-6%,-1,0
Cc1cccc(Cn2c(CNS(=O)(=O)c3ccc4c(c3)CCCC4)nc3cccnc32)c1,4,19,6,-29%,0,0
COc1ccc(OC)c(S(=O)(=O)NCc2ccc3c(c2)CCN3C(=O)c2cccc(C)c2)c1,2,-2,2,-26%,-1,-1
S=C(NCc1ccccc1)Nc1ccncc1,8,-56*,1,-11%,-17,0
Cc1ccc2c(c1)C1CN(C)CCC1N2C(=O)Nc1ccc(Cl)cc1 (configuration not stated),36*,-73*,0,1%,-12,2
COc1ccccc1OCC(O)Cn1c(=N)n(Cc2ccccc2)c2ccccc21 (configuration not stated),47*,-62*,-3,-11%,-9,-2
Cc1cccc(C2C=C(c3ccc(F)cc3)Nc3nc4ccccc4n32)c1 (configuration not stated),9,-1,1,?,2,2
O=C(COC(=O)[C@@H]1CC(O)CN1S(=O)(=O)c1ccccc1[N+](=O)[O-])Nc1ccc2ccccc2c1 (some centres not stated),2,-32*,-6,-25%,-7,0
O=C(Nc1ncccn1)C1c2ccccc2Oc2ccccc21,4,8,-1,-5%,5,1
COc1ccc(Br)cc1CN1C(=O)c2ccccc2C1C(=O)NC1CCCCCC1 (configuration not stated),0,-6,-14,-18%,2,-2
Cc1cc(/C=N/NC(N)=S)c(C)n1-c1ccc(Br)cc1,5,-49*,-6,-18%,-17,0
SMILES,D1 ag,D1 antag,TRHR PAM,USP1 inh,D1 PAM,TRHR ag
COc1cc(C(CC(=O)Nc2cccc(C(C)=O)c2)N2Cc3ccccc3C2=O)cc(OC)c1OC (configuration not stated),-1,14,0,?,-1,0
CCN(CC)S(=O)(=O)c1ccc(NC(=O)c2c(C)oc3ncnc(N4CCOCC4)c23)cc1,0,-10,25,-17%,-2,0
Cc1cc2ccccn2c1C(C[N+](=O)[O-])c1ccc(N(C)C)cc1 (configuration not stated),42*,1,5,-14%,-2,11
O=C(NCc1cccc(Cl)c1)NCc1noc2ccccc12,-1,-13,-4,1%,1,0
Cc1cc(C)cc(C(=O)N2CC(=O)Nc3ccc(Br)cc3C2c2ccccc2)c1 (configuration not stated),0,20,-10,-19%,-1,0
O=C(O)c1ccc(/C=C2\SC(=S)N(Nc3ccccc3)C2=O)cc1,2,-14,-2,-7%,-2,0
COc1cc2c(cc1OC)CN(C(=O)c1cccc(S(=O)(=O)N3CCc4ccccc43)c1)CC2,5,-34*,-4,-12%,-4,-1
COc1cccc(/C=N/NC(=O)c2[nH]c(C)c(C(=O)N/N=C/c3cccc(OC)c3)c2C)c1,2,-41*,-1,-10%,-13,1
Cc1cc2nc3c(=O)n(C)c(=O)n(C)c3nc2cc1N=CN(C)C,46*,-12,3,?,0,19
CC(C)c1cc(=O)oc2c3c4c(cc12)CCCN4CCC3,30*,6,1,?,-5,6
Cc1cc(N/N=C/c2ccc(Cl)cc2Cl)nc(NCc2ccccc2)n1,16,-48*,19,-20%,-4,-1
O=C(N/N=C/c1c[nH]c2ccc(Br)cc12)c1ccncc1,1,15,0,-9%,-3,1
Cc1ccc(C(C)(C)C)cc1S(=O)(=O)Nc1cccc(C(=O)N2CCN(c3ccccn3)CC2)c1,33*,3,3,-17%,3,0
O=C(CCc1ccccc1)c1ccc2c(c1)OCCCO2,7,8,-4,-17%,-7,1
COc1ccc(NS(=O)(=O)c2ccc3c(c2)CCN3C(=O)CCC(=O)O)cc1Cl,0,-5,-10,-3%,-3,0
N/C(=N\OC(=O)COc1ccc([N+](=O)[O-])cc1)c1cccnc1,2,-2,4,2%,38*,0
